{"source": "PubChem BioAssay", "key": {"[1]": {"target": "Nuclear receptor coactivator 1 (Homo sapiens) (UniProt Q15788)", "sequence (Q15788 whole entry, looked up, the tested form may be a part)": "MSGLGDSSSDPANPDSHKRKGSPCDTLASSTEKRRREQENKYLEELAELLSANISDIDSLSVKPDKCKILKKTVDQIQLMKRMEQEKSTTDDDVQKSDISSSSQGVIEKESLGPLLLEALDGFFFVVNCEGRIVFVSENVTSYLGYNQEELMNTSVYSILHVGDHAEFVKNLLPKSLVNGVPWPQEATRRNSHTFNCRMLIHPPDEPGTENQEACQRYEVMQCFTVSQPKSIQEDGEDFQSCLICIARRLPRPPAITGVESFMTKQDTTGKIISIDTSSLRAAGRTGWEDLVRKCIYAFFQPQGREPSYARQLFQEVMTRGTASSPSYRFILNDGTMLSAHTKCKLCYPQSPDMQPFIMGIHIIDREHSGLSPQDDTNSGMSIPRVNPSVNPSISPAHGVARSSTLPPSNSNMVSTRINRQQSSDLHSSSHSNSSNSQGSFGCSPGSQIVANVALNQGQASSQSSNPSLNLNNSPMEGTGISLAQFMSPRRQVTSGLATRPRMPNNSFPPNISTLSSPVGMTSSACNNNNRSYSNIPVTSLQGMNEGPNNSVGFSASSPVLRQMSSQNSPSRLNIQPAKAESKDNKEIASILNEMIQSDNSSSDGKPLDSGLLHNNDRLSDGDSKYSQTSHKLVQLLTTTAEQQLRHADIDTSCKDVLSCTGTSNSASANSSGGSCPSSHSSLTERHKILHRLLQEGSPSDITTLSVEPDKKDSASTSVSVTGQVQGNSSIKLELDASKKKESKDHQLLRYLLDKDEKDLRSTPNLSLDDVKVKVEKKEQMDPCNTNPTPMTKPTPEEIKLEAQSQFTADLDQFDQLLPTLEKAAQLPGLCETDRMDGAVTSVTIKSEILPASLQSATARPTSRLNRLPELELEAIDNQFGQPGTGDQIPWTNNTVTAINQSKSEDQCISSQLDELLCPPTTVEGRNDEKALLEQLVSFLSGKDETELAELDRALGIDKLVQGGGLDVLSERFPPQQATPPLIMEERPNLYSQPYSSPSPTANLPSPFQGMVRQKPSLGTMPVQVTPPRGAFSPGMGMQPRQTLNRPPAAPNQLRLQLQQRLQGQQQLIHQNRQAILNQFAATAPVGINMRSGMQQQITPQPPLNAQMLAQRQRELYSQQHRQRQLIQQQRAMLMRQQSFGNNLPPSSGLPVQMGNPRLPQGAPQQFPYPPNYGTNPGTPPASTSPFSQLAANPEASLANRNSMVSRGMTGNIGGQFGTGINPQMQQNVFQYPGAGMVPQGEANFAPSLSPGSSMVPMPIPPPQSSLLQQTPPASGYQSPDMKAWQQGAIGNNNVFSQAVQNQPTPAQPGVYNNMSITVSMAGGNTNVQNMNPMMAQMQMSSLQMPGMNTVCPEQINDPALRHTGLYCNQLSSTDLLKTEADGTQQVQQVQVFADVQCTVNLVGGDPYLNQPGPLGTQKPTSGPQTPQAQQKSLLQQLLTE", "experiment": "NCOA1 GAL4-fusion reporter inhibition – cell-based, luminescence, quadruplicate, confirmation (AID 588820;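 active = mean inhibition above 46.68%, the untreated control wells mean plus 3 SD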;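 note: 0% = DMSO wells and 100% = gossypol 36 µM treated wells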)", "conditions": "HEK293 GAL4-SRC1 luciferase reporter, at 3.6 µM, active compounds read high"}, "[2]": {"experiment": "repression of VP16-driven luciferase reporter – cell-based, luminescence, high throughput, counter-screen for SRC1 inhibitor project (AID 588824)", "conditions": "cell-based VP16 transactivation luciferase luminescence; at 3.6 µM; active compounds read high"}}, "note": "A number with no mark means an inactive call. Activity calls are given as the source filed them. Cut-off read from the data, not from the text of the source, unless noted: active = inhibition above about 25%; inactive = the rest.", "data": [{"smiles": "COc1ccc(C(=O)Cn2c(Br)nc3c2c(=O)n(C)c(=O)n3C)cc1", "values": [{"measurement": "inhibition", "setting": "[1]", "result": -2.41, "unit": "%"}, {"measurement": "inhibition", "setting": "[2]", "result": 11.5, "unit": "%"}]}, {"smiles": "Cc1ccc(OCC(=O)Oc2c(C)cccc2C)cc1C", "values": [{"measurement": "inhibition", "setting": "[1]", "result": -3.92, "unit": "%"}, {"measurement": "inhibition", "setting": "[2]", "result": -9.72, "unit": "%"}]}, {"smiles": "C=C1C(=O)O[C@@H]2[C@H]1CC[C@H](C)[C@]1(O)CCC(=O)[C@@]21C", "values": [{"measurement": "inhibition", "setting": "[1]", "result": -18, "unit": "%"}, {"measurement": "inhibition", "setting": "[2]", "result": 11.1, "unit": "%"}]}, {"smiles": "CCOc1ccc(CCNC(=O)COC(=O)c2cc(OC)c(OC)cc2[N+](=O)[O-])cc1OCC", "values": [{"measurement": "inhibition", "setting": "[1]", "result": -11.8, "unit": "%"}, {"measurement": "inhibition", "setting": "[2]", "result": -2.67, "unit": "%"}]}, {"smiles": "COc1ccc(CCNC(=O)[C@H](CCSC)NC(=O)N2CCn3c2nc2ccccc23)cc1OC", "values": [{"measurement": "inhibition", "setting": "[1]", "result": 1.44, "unit": "%"}, {"measurement": "inhibition", "setting": "[2]", "result": -3.22, "unit": "%"}]}, {"smiles": "CCOC(=O)c1ccc(NC(=O)c2ccc(CN3CCc4ccccc4C3)cc2)cc1", "values": [{"measurement": "inhibition", "setting": "[1]", "result": -48.8, "unit": "%"}, {"measurement": "inhibition", "setting": "[2]", "result": "30.4% (active)"}]}, {"smiles": "Cc1c(C)n2c(SCC(=O)NCc3ccc4c(c3)OCO4)nnc2[nH]c1=O", "values": [{"measurement": "inhibition", "setting": "[1]", "result": -1.32, "unit": "%"}, {"measurement": "inhibition", "setting": "[2]", "result": -7.94, "unit": "%"}]}, {"smiles": "CCC1(c2ccc(F)cc2)NC(=O)N(CC(=O)NCC(=O)Nc2cccc(C)c2C)C1=O", "note": "(stereo not given)", "values": [{"measurement": "inhibition", "setting": "[1]", "result": 6.24, "unit": "%"}, {"measurement": "inhibition", "setting": "[2]", "result": 6.8, "unit": "%"}]}, {"smiles": "COc1ccc(S(=O)(=O)N2CCCCCC2)cc1C(=O)N(C)CCOc1ccccc1", "values": [{"measurement": "inhibition", "setting": "[1]", "result": 5.04, "unit": "%"}, {"measurement": "inhibition", "setting": "[2]", "result": -8.6, "unit": "%"}]}, {"smiles": "Cc1cccc(NC(=O)CSCC(=O)N2CCCc3ccccc32)c1", "values": [{"measurement": "inhibition", "setting": "[1]", "result": -14.1, "unit": "%"}, {"measurement": "inhibition", "setting": "[2]", "result": -4.48, "unit": "%"}]}, {"smiles": "CC1Cc2ccccc2N1S(=O)(=O)c1cccc(C(=O)N2CCN(c3ncccn3)CC2)c1", "note": "(stereo not given)", "values": [{"measurement": "inhibition", "setting": "[1]", "result": 16.5, "unit": "%"}, {"measurement": "inhibition", "setting": "[2]", "result": "77.4% (active)"}]}, {"smiles": "O=C(N/N=C/c1coc2ccc(Cl)cc2c1=O)c1ccc(O)cc1", "values": [{"measurement": "inhibition", "setting": "[1]", "result": 18.6, "unit": "%"}, {"measurement": "inhibition", "setting": "[2]", "result": 17.8, "unit": "%"}]}, {"smiles": "COc1ccc(-n2c(SC(C)C(=O)Nc3ncc(Cl)cc3Cl)nc3ccccc32)cc1", "note": "(stereo not given)", "values": [{"measurement": "inhibition", "setting": "[1]", "result": 35.4, "unit": "%"}, {"measurement": "inhibition", "setting": "[2]", "result": "79.4% (active)"}]}, {"smiles": "CN(C(=O)c1cccc(NC(=O)Cc2ccc(NC(=O)C3CCCN(C(=O)CCc4ccccc4)C3)cc2)c1)C1CCCC1", "note": "(stereo not given)", "values": [{"measurement": "inhibition", "setting": "[1]", "result": -3.52, "unit": "%"}, {"measurement": "inhibition", "setting": "[2]", "result": 19.6, "unit": "%"}]}, {"smiles": "Cc1cc(C)c2nc(NNC(=O)c3ccc(S(=O)(=O)N4CC(C)CC(C)C4)cc3)sc2c1", "note": "(stereo not given)", "values": [{"measurement": "inhibition", "setting": "[1]", "result": 32.4, "unit": "%"}, {"measurement": "inhibition", "setting": "[2]", "result": "30.2% (active)"}]}, {"smiles": "CCN1/C(=C2\\C(=O)N(C)C(=S)N2c2ccccc2)C=Cc2ccccc21", "values": [{"measurement": "inhibition", "setting": "[1]", "result": -4.3, "unit": "%"}, {"measurement": "inhibition", "setting": "[2]", "result": 2.2, "unit": "%"}]}, {"smiles": "Nc1c(Cl)ncnc1NCCc1ccc(O)cc1", "values": [{"measurement": "inhibition", "setting": "[1]", "result": -6.45, "unit": "%"}, {"measurement": "inhibition", "setting": "[2]", "result": "27.9% (active)"}]}, {"smiles": "C=C(C)Cn1c(SCC(=O)O)nc2c1c(=O)[nH]c(=O)n2C", "values": [{"measurement": "inhibition", "setting": "[1]", "result": 5.38, "unit": "%"}, {"measurement": "inhibition", "setting": "[2]", "result": 10.2, "unit": "%"}]}, {"smiles": "Cc1cccc(N2CCN(C(=O)CSc3nc4ccccc4nc3N3CC(C)OC(C)C3)CC2)c1C", "note": "(stereo not given)", "values": [{"measurement": "inhibition", "setting": "[1]", "result": -26.1, "unit": "%"}, {"measurement": "inhibition", "setting": "[2]", "result": 12.3, "unit": "%"}]}, {"smiles": "O=C(Nc1ccc(Cc2ccncc2)cc1)c1ccc(S(=O)(=O)N2CCOCC2)cc1", "values": [{"measurement": "inhibition", "setting": "[1]", "result": -12.7, "unit": "%"}, {"measurement": "inhibition", "setting": "[2]", "result": 9.65, "unit": "%"}]}, {"smiles": "COc1cc(/C=C/C(=O)Nc2ccc3nc4n(c(=O)c3c2)CCCC4)cc(OC)c1OC", "values": [{"measurement": "inhibition", "setting": "[1]", "result": -22.6, "unit": "%"}, {"measurement": "inhibition", "setting": "[2]", "result": -26.8, "unit": "%"}]}, {"smiles": "Cc1cccc(C)c1NC(=O)CN(C)CC(=O)Nc1ccc(F)c(Cl)c1", "values": [{"measurement": "inhibition", "setting": "[1]", "result": 4.35, "unit": "%"}, {"measurement": "inhibition", "setting": "[2]", "result": 11.2, "unit": "%"}]}, {"smiles": "COc1ccccc1C(c1nnnn1Cc1ccco1)N1CCN(c2cccc(C)c2C)CC1", "note": "(stereo not given)", "values": [{"measurement": "inhibition", "setting": "[1]", "result": 10.7, "unit": "%"}, {"measurement": "inhibition", "setting": "[2]", "result": 5.76, "unit": "%"}]}, {"smiles": "Cc1ccc(C2C3=C(CC(C)(C)CC3=O)OC3=C2C(=O)CC(C)(C)C3)cc1", "values": [{"measurement": "inhibition", "setting": "[1]", "result": 0, "unit": "%"}, {"measurement": "inhibition", "setting": "[2]", "result": 3.31, "unit": "%"}]}, {"smiles": "O=C(CS(=O)c1ccc(F)cc1)N1CCOCC1", "note": "(stereo not given)", "values": [{"measurement": "inhibition", "setting": "[1]", "result": -1.56, "unit": "%"}, {"measurement": "inhibition", "setting": "[2]", "result": -3.56, "unit": "%"}]}, {"smiles": "O=c1[nH]c(CSc2nc3ccccc3o2)nc2c1cnn2-c1ccccc1", "values": [{"measurement": "inhibition", "setting": "[1]", "result": -22.6, "unit": "%"}, {"measurement": "inhibition", "setting": "[2]", "result": 4.42, "unit": "%"}]}, {"smiles": "C=C1C(=O)O[C@@]23[C@H]1CC[C@@H](C)[C@@H]2CC[C@@]1(C)O[C@@H]31", "values": [{"measurement": "inhibition", "setting": "[1]", "result": 1.63, "unit": "%"}, {"measurement": "inhibition", "setting": "[2]", "result": 7.69, "unit": "%"}]}, {"smiles": "COc1ccc(-c2nc(-c3ccc(NC(=O)c4ccncc4)cc3)no2)cc1OC", "values": [{"measurement": "inhibition", "setting": "[1]", "result": -3.19, "unit": "%"}, {"measurement": "inhibition", "setting": "[2]", "result": "41.4% (active)"}]}, {"smiles": "NS(=O)(=O)c1ccc(N=Nc2c(O)ccc3ccccc23)cc1", "values": [{"measurement": "inhibition", "setting": "[1]", "result": 7.96, "unit": "%"}, {"measurement": "inhibition", "setting": "[2]", "result": 4.7, "unit": "%"}]}, {"smiles": "CCC(C(=O)OCC(=O)Nc1cc(Cl)cc(Cl)c1)c1ccccc1", "note": "(stereo not given)", "values": [{"measurement": "inhibition", "setting": "[1]", "result": -0.98, "unit": "%"}, {"measurement": "inhibition", "setting": "[2]", "result": -3.53, "unit": "%"}]}, {"smiles": "COc1ccccc1N1CCN(C(=O)C2CCN(S(=O)(=O)c3ccc4c(c3)CC(C)N4C(=O)C3CC3)CC2)CC1", "note": "(stereo not given)", "values": [{"measurement": "inhibition", "setting": "[1]", "result": -15.8, "unit": "%"}, {"measurement": "inhibition", "setting": "[2]", "result": 5.48, "unit": "%"}]}, {"smiles": "Cc1ccc(N2C(N)=C(C#N)C3(C(=O)N(C)c4ccccc43)C3=C2CC(C)(C)CC3=O)cc1Cl", "note": "(stereo not given)", "values": [{"measurement": "inhibition", "setting": "[1]", "result": 3.57, "unit": "%"}, {"measurement": "inhibition", "setting": "[2]", "result": 14.7, "unit": "%"}]}, {"smiles": "COc1cccc(C2=CC(=O)CC(C)(C)C2)c1", "values": [{"measurement": "inhibition", "setting": "[1]", "result": 18.3, "unit": "%"}, {"measurement": "inhibition", "setting": "[2]", "result": 14.3, "unit": "%"}]}, {"smiles": "Cc1ccc(S(=O)(=O)N(C)C)cc1NC(=O)COC(=O)CCC1CCCC1", "values": [{"measurement": "inhibition", "setting": "[1]", "result": 8.06, "unit": "%"}, {"measurement": "inhibition", "setting": "[2]", "result": 5.41, "unit": "%"}]}, {"smiles": "O=C(CN1C(=O)CCC1=O)Nc1ccc(S(=O)(=O)N2CCOCC2)cc1", "values": [{"measurement": "inhibition", "setting": "[1]", "result": -20.2, "unit": "%"}, {"measurement": "inhibition", "setting": "[2]", "result": 4.05, "unit": "%"}]}]}
